High-throughput results deposited in PubChem by several laboratories.
BCLXL inh: Bcl-xL (human) inhibition | GST-Bcl-xL / FITC-Bim BH3 peptide fluorescence polarization | 320,000 tested, 0.7% active | inhibition, % at 10.9 µM;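 active means inhibition above the mean of all tested compounds plus 3 SD, cutoff set per campaign, cut at about 30% in these data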;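 further: inhibitors lower millipolarization by displacing the labeled peptide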
MEX-5 binding: C. elegans MEX-5 TCR-2 RNA binding activity; AID 1832; 300,000 tested, 0.38% active; activity score (negative = inhibition of binding), % at 10 µM; Q9XUB2; MEX-5/FITC-TCR2 RNA binding, fluorescence polarization; stronger effect = lower value;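 active means inhibition past about -25% in most replicates, and total fluorescence under double the plate's negative control median, limit read from the data; inconclusive means replicates evenly split on the limit, or fluorescence at least double controls; inactive means too little inhibition in most replicates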
Target sequence (Q9XUB2 whole entry, looked up): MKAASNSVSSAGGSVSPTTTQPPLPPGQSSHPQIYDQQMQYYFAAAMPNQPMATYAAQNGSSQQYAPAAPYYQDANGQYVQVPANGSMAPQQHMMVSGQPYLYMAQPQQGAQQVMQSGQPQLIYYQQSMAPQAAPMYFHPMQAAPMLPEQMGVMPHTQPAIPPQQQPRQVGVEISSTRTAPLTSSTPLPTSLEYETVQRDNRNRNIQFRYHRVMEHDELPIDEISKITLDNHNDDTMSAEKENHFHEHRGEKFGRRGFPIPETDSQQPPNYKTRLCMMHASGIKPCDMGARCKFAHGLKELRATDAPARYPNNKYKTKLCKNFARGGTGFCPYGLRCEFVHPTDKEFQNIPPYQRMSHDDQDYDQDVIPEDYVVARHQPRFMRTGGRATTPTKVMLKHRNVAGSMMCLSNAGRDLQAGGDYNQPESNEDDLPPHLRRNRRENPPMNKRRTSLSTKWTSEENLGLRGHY
GLD-1 TGE inh: GLD-1-TGE RNA interaction inhibition (C. elegans). 320,000 tested, 0.44% active. inhibition, % at 5.96 µM. AID 2280. purified GLD-1 + fluorescein TGE RNA, fluorescence polarization. Q17339;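 active means percent inhibition above a per-plate cutoff, the plate mean of test compounds plus 3 SD, cut at about 30% in these data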
EBV gp42 block: blocks Epstein-Barr virus glycoprotein 42 binding; 220,000 tested, 0.42% active; Fluorescence polarization binding assay, mP read-out; Q1HVG2; AID 1085; inhibition, % (tested at 21.74 µM); in the data active means inhibition above about 50%
MCL1-BIM inh: disrupts human MCL1 binding to BIM-BH3 peptide | GST-MCL1 / FITC-Bim-BH3 fluorescence polarization | inhibition, % at 10.9 µM | 320,000 tested, 0.68% active;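 active means inhibition above the mean inhibition of all tested compounds plus 3 SD, set per campaign, cut at about 40% in these data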;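 further: higher means more loss of mP so more displacement of Bim peptide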
Hits are given with their value; i = inactive; ? = inconclusive; nt = no result given. This is a sample that favours compounds with a hit; in the whole collection about 1.3% have one here.

SMILES	BCLXL inh	MEX-5 binding	GLD-1 TGE inh	EBV gp42 block	MCL1-BIM inh
Nc1ccc(Oc2ccccc2F)nc1	i	i	32	i	i
C#CCn1cc(C=C2C(=O)c3ccccc3C2=O)c2ccccc21	nt	i	nt	95	nt
CCCNC(=O)c1ccc2c(=O)c(O)c(C)[nH]c2c1	i	i	i	i	i
OCCCNc1ncnc2sc3c(c12)CCN(Cc1ccccc1)C3	i	-28	i	nt	i
CCCCC1=CC2=CC(=O)C(C)(OC(=O)CC)C(=O)C2=CN1c1cccc(C#N)c1 (stereo unspecified)	31	i	40	nt	i
CCNc1nn2ccccc2c1/C=C(\C#N)C(=O)OCC	i	-63	i	i	i
CCC(C)C(NC(=O)/C(=C\c1ccccc1)NC(=O)c1ccc(OC)cc1)C(=O)O (stereo unspecified)	i	i	i	i	i
Cc1cc(OCC(=O)OC(C)C(=O)Nc2ccc(N3CCOCC3)cc2)ccc1Cl (stereo unspecified)	i	nt	i	nt	i
COc1cc(Cn2c(=O)c3c(OC)c(C)cnc3n(C)c2=O)cc(OC)c1	i	i	i	nt	i
Cc1occc1-c1nnc(SCC(=O)c2c[nH]c3ccccc23)n1C	i	nt	i	144.0	i
CC1=CC(=C(C#N)c2nc3ccccc3s2)C=C(C)N1CC1CCCO1 (stereo unspecified)	i	-36	i	155	i
Cc1ccc(S(=O)(=O)c2cc3ccccc3oc2=O)cc1	i	i	i	i	i
COc1ccc(N2C(=NC(=O)C3CCCCC3)SC3CS(=O)(=O)CC32)c(OC)c1 (stereo unspecified)	i	i	i	nt	i
O=C1NC(=Nc2ccccc2Cl)S/C1=C\c1cc([N+](=O)[O-])ccc1O	i	-40	i	nt	i
COc1ccc(C2C(C#N)=C(N)OC3=C2C(=O)CC(C)(C)C3)cc1 (stereo unspecified)	51	i	i	i	i
Cc1nc(S/C(=C\c2ccc(-c3ccc(C(=O)O)c(Cl)c3)o2)C(=O)O)n[nH]1	nt	-90.9	nt	i	nt
CN(Cc1ccccc1)C(=O)c1cn(C)c2ccc(S(=O)(=O)N3CCCC3)cc2c1=O	i	i	i	nt	i
O=C(NNC(=O)c1cc(Cl)ccc1[N+](=O)[O-])c1csc(N2CCOCC2)n1	i	-31	i	nt	i
CN1C(=O)c2ccccc2C(C(=O)O)C1c1cccc(Cl)c1 (stereo unspecified)	i	i	i	i	i
CN(C)CCP(=O)(c1ccccc1)c1ccccc1	i	i	i	i	i
CCN(CC)C(=O)COC(=O)c1cc(-c2ccco2)nc2ccccc12	nt	i	nt	51.8	nt
CCn1c(C)cc(=S)c2ccccc21	i	-51.9	i	i	i
N#C/C(=C\c1ccccc1[N+](=O)[O-])C(=O)Nc1ccc(S(N)(=O)=O)cc1	33.5	i	i	i	i
COc1ccc(NC(=O)c2nc3nccc(C)n3n2)cn1	34	i	i	i	i
Cc1ccc(C(=O)N[C@H](C(=O)OCc2cc(=O)oc3cc(C)ccc23)C(C)C)cc1	i	i	i	i	i
SMILES	BCLXL inh	MEX-5 binding	GLD-1 TGE inh	EBV gp42 block	MCL1-BIM inh
Clc1ccc(OCc2nnc(-c3ccccc3Br)o2)c(Cl)c1	i	i	i	91	i
COc1cc2c(cc1OC)C(c1ccc(-c3ccc(Cl)c(Cl)c3)o1)=NCC2	i	-35.4	i	i	i
CCn1c(COc2ccccc2C)nnc1SCC(=O)N1CCCCC1	i	i	i	i	i
Cc1cc([N+](=O)[O-])ccc1-c1ccc(/C=N/NC(=O)c2ccc(Br)o2)o1	i	-58	i	nt	i
CCOC(=O)C(NCc1ccco1)(NC(=O)c1ccc(OC)cc1)C(F)(F)F (stereo unspecified)	i	i	i	118	i
COc1cc(/C=C2\C(C)=C(C#N)c3nc(N)c(C#N)c(C)c32)ccc1OCC(=O)O	35	i	i	i	i
CC(NC(=O)Nc1cccc(Cl)c1)C(c1cccs1)N1CCCC1 (stereo unspecified)	i	i	i	i	i
c1coc(C2Nc3cccc4cccc(c34)N2)c1	51.3	i	i	i	57.7
Cc1nn(C)c(C)c1CN(Cc1nc(CCC(C)C)no1)C(C)C	i	i	i	i	i
CC(C)(C)C(=O)[C@@H]1[C@@H]2C(=O)N(Cc3ccccc3)C(=O)[C@@H]2[C@H]2c3ccccc3C=CN12	nt	nt	nt	i	nt
O=C(NC1CCCCC1)c1cc(-c2cccs2)on1	i	i	i	nt	i
Cc1cc2c(n1-c1ccc(C(=O)O)cc1)CCCCC2	nt	-62.3	nt	nt	nt
N#C/C(=C(/O)c1ccc(-c2cccc([N+](=O)[O-])c2)o1)c1nc2ccccc2s1	nt	i	nt	86	nt
Cc1ccc(NC(=O)C2COc3ccccc3O2)cc1S(=O)(=O)N1CCOCC1 (stereo unspecified)	i	nt	i	nt	i
Cc1ccc(OCC(=O)Nc2cccc(S(=O)(=O)N3CCCCCC3)c2)cc1C	i	i	i	nt	i
CC(=O)[C@@H]1[C@@H](C(=O)c2ccccc2)[C@]2(C(=O)Nc3ccccc32)[C@H]2C=Cc3cc(F)ccc3N12	i	i	i	i	i
Cc1ccn2cc(-c3cccc(NC(=O)C(C)C)c3)nc2c1	i	i	i	i	i
COC/C=C/C1=CC2=CC(=O)C(C)(O)C(=O)C2=CO1 (stereo unspecified)	i	-47.4	i	nt	63.7
Cc1cc(S(=O)(=O)N2CCCOC2CNC(=O)C(=O)NCCCN2CCOCC2)ccc1F (stereo unspecified)	i	i	i	nt	i
CCOc1ccc(S(=O)(=O)Nc2ccc3c(c2)OCO3)cc1	i	i	i	nt	i
CCOC(=O)c1sc(NC(=O)CSc2n[nH]c(-c3ccncc3)n2)c(C#N)c1C	i	i	i	i	i
COc1ccc2cc(N=Cc3nc(-c4ccc(C)cc4)oc3O)cnc2c1	i	-47	i	i	i
COc1ccc(-n2nc3c(c2NC(=O)c2cc4ccccc4o2)CS(=O)(=O)C3)cc1	i	i	i	nt	i
Oc1cc(O)c2c(c1)O[C@H](c1ccc(O)c(O)c1)[C@H](O)C2	i	i	i	nt	i
COC(=O)c1ccc2c(c1)NC(=O)C(N1CCCC1)S2 (stereo unspecified)	i	i	i	i	i
SMILES	BCLXL inh	MEX-5 binding	GLD-1 TGE inh	EBV gp42 block	MCL1-BIM inh
O=C(O[C@@H]1Cc2c(O)cc(O)cc2O[C@@H]1c1cc(O)c(O)c(O)c1)c1cc(O)c(O)c(O)c1	nt	-84	nt	i	nt
N=C1CCCN1c1ccccc1O	i	i	i	i	i
CNC(=O)/C(C#N)=C/c1ccc(-c2ccccc2[N+](=O)[O-])o1	i	i	i	i	i
Cc1ccc2occ(CN3CCN(c4ccccc4)CC3)c(=O)c2c1	36	i	i	i	i
Cc1ccc(S(=O)(=O)NCCN=C(CN2CCCC2)NS(=O)(=O)c2ccc(C)cc2)cc1	i	nt	i	i	i
CN(C)/C=N/n1cnc2ccccc2c1=O	34	i	i	i	i
CCCNC(=O)CCn1nc(-c2ccc(C)cc2)c2ccccc2c1=O	34	i	i	nt	i
COc1ccc(C(=O)N/C(=C\c2cn(C)c3ccccc23)C(=O)NCCN2CCOCC2)cc1OC	i	i	i	nt	i
